Screening data from PubChem.
TEAD-YAP inh – TEAD-YAP interaction inhibition; HEK-TIYL cells, TEAD-Gal4/YAP UAS-luciferase luminescence; 1.4% of 640,000 active; AID 1259422; inhibition, % at 9.12 µM; in the data active = inhibition above about 32%;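 note: 0% = median of test compound wells and 100% = reference inhibitor wells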
FBW7 act – human FBW7 E3 ligase activation, primary screen. normalized activity (activation), % at 26.1 µM. 0.13% of 650,000 active. AlphaScreen FBW7–phospho-cyclin E peptide binding, activator screen. Q969H0; in the data active = normalized activity above about 1.9%;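 note: purified mutant Fbw7 with reduced substrate affinity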
GPR151 activ – activators of human GPR151; Q8TDV0; PathHunter beta-arrestin GPR151 cells, luminescence; activation, % at 11.2 µM; 1% of 650,000 active; in the data active = activation above about 4.9%;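 note: 0% = median of compound wells and 100% = cells with positive control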
MITF inh – inhibitors of human MITF | O75030 | AlphaScreen MITF homodimerization, bead proximity signal | inhibition, % at 2.6 µM | 0.91% of 650,000 active; in the data active = inhibition above about 50%;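 note: 0% = vehicle wells with protein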
Target sequence (O75030 whole entry, looked up): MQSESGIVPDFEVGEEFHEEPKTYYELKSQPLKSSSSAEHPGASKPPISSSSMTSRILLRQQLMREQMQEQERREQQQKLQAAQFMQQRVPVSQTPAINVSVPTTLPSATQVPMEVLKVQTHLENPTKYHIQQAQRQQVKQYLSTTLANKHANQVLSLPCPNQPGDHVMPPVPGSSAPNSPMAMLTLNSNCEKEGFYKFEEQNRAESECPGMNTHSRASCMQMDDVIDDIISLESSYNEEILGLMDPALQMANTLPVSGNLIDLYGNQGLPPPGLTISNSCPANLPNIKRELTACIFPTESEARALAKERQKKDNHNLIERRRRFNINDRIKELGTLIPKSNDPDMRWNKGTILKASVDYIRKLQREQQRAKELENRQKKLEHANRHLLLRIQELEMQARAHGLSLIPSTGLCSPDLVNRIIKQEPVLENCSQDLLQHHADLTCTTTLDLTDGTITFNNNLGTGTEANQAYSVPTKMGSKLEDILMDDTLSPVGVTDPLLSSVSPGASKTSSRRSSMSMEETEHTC
GPR151 conf act – confirmation of human GPR151 activators; 6,700 tested, under 10 active; shares compounds with GPR151 activ; GPR151 PathHunter beta-arrestin cells, luminescence, 90 min; % of EA-reagent control over plate median; activation, % at 11.2 µM;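 active = mean percent activation across replicates above the confirmation screen cutoff of 4.91%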
GPR119 counter – activates human GPR119 in a GPR151 counter-screen | shares compounds with GPR151 activ | GPR119 PathHunter beta-arrestin cells, luminescence, 90 min; 0 = compound-well median, 100 = enzyme-acceptor control | activation, % at 11.2 µM | 0.3% of 6,700 active;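 active = mean percent activation in the counterscreen above 29.09%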;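 note: counterscreen on off-target GPR119 to flag nonselective hits from the GPR151 activator screen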
An asterisk follows results filed as active; nt = not tested or not shown; ! = repeats disagree. Compounds with a hit are over-represented: about 3.5% of the library has one in this group of screens.

SMILES	TEAD-YAP inh	FBW7 act	GPR151 activ	MITF inh	GPR151 conf act	GPR119 counter
COCCCNC(=O)CCc1c(C)nc2cc(-c3ccccc3)nn2c1C	-3	0	5.3*	-1	0	-1
Clc1ccc(CN2CCN(C3CCCC3)CC2)cc1	-6	0	1	45	nt	nt
Cc1c(-c2ccccc2)c(=O)oc2cc(OCC#N)ccc12	11	0	6.5*	-3	0	8
Cc1cccc(N(CC(N)=O)C2SC(=O)N(Cc3cccc(C(=O)O)c3)C2=O)c1 (stereo not drawn)	-3	1	11*	13	0	-7
NC(=O)C(C(=O)CN1CCOCC1)c1ccccc1 (stereo not drawn)	-4	0	-1	-14	nt	nt
COc1ccc(CNC(=O)CCCn2c(=O)[nH]c3ccccc3c2=O)cc1	-3	0	7.0*	-9	0	-2
COc1ccc(OC)c(C2C(C(=O)OC3CCCC3)=C(C)NC3=C2C(=O)CC(c2ccc(OC)c(OC)c2)C3)c1 (stereo not drawn)	5	0	-1	1	nt	nt
COc1ccc(CCN2CCC(NCC3CC3)CC2)cc1	8	0	0	-5	nt	nt
CCN(CC)c1ccc2cc(C=O)c(=O)oc2c1	8	0	0	11	nt	nt
CCOC(=O)CSc1nc2nccnc2c(=O)n1Cc1ccccc1	1	0	5.0*	5	0	-1
CCOC(=O)c1[nH]c(C)c(C(=O)Nc2c(C)n(C)n(-c3ccccc3)c2=O)c1C	1	0	6.5*	10	-1	-3
Cc1cccc(C2=NN3C(=N)/C(=C\c4ccc([N+](=O)[O-])o4)C(=O)N=C3S2)c1	-1	0	1	12	nt	nt
COc1ccc2c(=O)cc(-c3ccccc3)oc2c1	-36	0	1	2	nt	nt
O=S(=O)(c1ccc(Cl)c(Cl)c1)N1CCc2ccccc21	14	0	1	-7	nt	nt
Cc1cc(C)nc(NC(=O)Cc2ccc(F)cc2)n1	-6	0	13*	-1	0	-3
C#CCn1c(=O)c(=O)n(C(C)C)c2ccc(C(F)(F)F)cc21	-22	0	-2	0	nt	nt
CCOC(=O)C1CCCN(c2nc(Cc3ccccc3)nc3sc4c(c23)CCCC4)C1 (stereo not drawn)	-5	0	0	2	nt	nt
COc1ccc(C(=O)Nc2ccnn2C2CCN(C(=O)C3CCOC3)CC2)cc1 (stereo not drawn)	-8	0	5.8*	5	1	0
c1ccc(CN=C2NN=C(c3ccccc3)CS2)cc1	-27	0	1	5	nt	nt
O=C1NC(=O)C(=Cc2cc(Br)ccc2OCc2ccccc2F)C(=O)N1	-10	0	14*	2	-1	9
CCCC(c1nnnn1CCOC)N1CCN(c2cccc(C(F)(F)F)c2)CC1 (stereo not drawn)	-9	0	5.4*	0	-1	-11
Cc1cnc(NC(=O)Cc2ccsc2)s1	-1	0	6.3*	4	0	-1
CCCN(CCC)C(=O)Cc1ccc(Br)cc1	-1	1	8.4*	24	0	5
CC(C)NC(=O)c1nc(-c2cccc(F)c2)n2c1CCCCC2	10	0	0	4	nt	nt
COC(=O)c1ccc(CSc2nc(C)cc(=O)[nH]2)cc1	4	0	-1	-9	nt	nt
SMILES	TEAD-YAP inh	FBW7 act	GPR151 activ	MITF inh	GPR151 conf act	GPR119 counter
C[C@H](O)[C@H]1NC(=O)[C@H]2CN(C(=O)c3ccc4ccccc4c3)CCN2C1=O	6	0	6.2*	-2	1	13
CCC(CC)C(=O)Nc1cccc(C(=O)Nc2ccc3c(c2)OCCO3)c1	-66	0	1	9	nt	nt
O=C(c1nc2ccc(Cl)cn2c1CNCC1COCCO1)N1CCc2ccccc2C1 (stereo not drawn)	-1	0	9.8*	8	0	-21
COc1ccc(Cl)cc1-n1cnc2cc(C(=O)NC3CCCCCC3)ccc21	9	0	1	-2	nt	nt
CNc1ccccc1P(=O)(O)O	4	0	6.3*	-3	1	-1
CC(Oc1cc(F)ccc1[N+](=O)[O-])C(=O)Nc1ccc(F)c(F)c1F (stereo not drawn)	6	0	0	3	nt	nt
COc1ccc(/C=N/n2c(SC)nnc(C(C)(C)C)c2=O)cc1OC	-1	0	6.2*	5	0	5
